VLA-4 antagonist – inhibitors of LDV-FITC binding to Mn2+-activated VLA-4, primary screen, Jurkat cells | Integrin alpha-4 (Homo sapiens), P13612 | 0.2% of 24,000 active | LDV-FITC binding with Mn2+, flow cytometry; 100% = Mn2+-driven binding gain fully reversed | inhibition, % at 10 µM (by protocol);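 active = inhibition above 50%; inconclusive = compound itself fluorescent, judged against control cell fluorescence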
Jurkat autofluor – compound autofluorescence on Jurkat cells, primary screen, artefact control for VLA-4 allosteric ligand project, cell-based, flow cytometry. AID 576, 2007. stronger effect = higher value; 1 = vehicle-only cell background. 0.61% of 24,000 active. fluorescence ratio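 (tested at 10 µM compound in the well)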;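 active = fluorescence ratio above 2.44, which is 1 plus 3 SD of all ratios; inconclusive = signal too bright to measure linearly, ratio around 10 or more; inactive = fluorescence ratio below 2.44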;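 note: green fluorescence of cells measured with 488 nm excitation and 530 nm emission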
VLA-4 agonist – enhancers of LDV-FITC binding to VLA-4 integrin, primary screen, Jurkat cells, flow cytometry; 24,000 tested, under 10 active; activation, % at 10 µM (by protocol);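 active = fluorescent ligand binding to cells raised by more than 40% of the manganese-induced maximum; inconclusive = compound's own fluorescence above 85% of the ligand control signal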
26S disassembly – inhibitors of ATP-driven 26S proteasome dissociation, primary screen, biochemical, bead-based flow cytometry, GFP-tagged proteasome; anti-FLAG beads, GFP-proteasome disassembly; inhibition of disassembly, % (concentration not given with the values); 0.2% of 24,000 active; AID 751, 2007;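 active = inhibition of disassembly above about 33%, limit read from the data; inconclusive = likely self-fluorescent, control bead median signal at least 40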;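 note: higher percent means more bead fluorescence retained so stronger block of disassembly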
Numbers stand for hits; . = inactive; ? = inconclusive; / = no result shown. A selection: hits, their analogues and other compounds. The true share with any hit is near 1.1%.

SMILES	VLA-4 antagonist	Jurkat autofluor	VLA-4 agonist	26S disassembly
Cc1cccc(NC(=O)c2sc3nc(-c4ccc(F)cc4)cn3c2C)n1	?	5.1	?	75
Cc1ccsc1C1NC(=O)c2c(sc3c2CCN(C)C3)N1 (centres undefined)	?	.	?	.
O=C1CC(c2ccccc2)Cc2nc(N3CCc4ccccc43)ncc21 (centres undefined)	.	.	.	74
CCOC(=O)c1c(C)oc2c1c1c(c3ccccc32)OCN(Cc2ccccn2)C1	79	.	.	/
CN(C)c1ccc(/C=C/C(O)=C2/C(=O)N(C)C3(C)CC2c2ccccc2O3)cc1 (centres undefined)	?	6.9	?	85
CN1CCc2c(sc3c2c(=O)n(-c2cccc(Cl)c2)c2nncn32)C1	.	.	.	.
CSc1ccc(C2NC(=O)c3c(sc4c3CCN(C)C4)N2)cc1 (centres undefined)	?	4.7	?	.
COc1ccc(CNC(=O)c2onc(C)c2Cl)cc1	?	.	?	124
Cc1cccc(NC(=O)c2sc3nc(-c4ccccc4)cn3c2C)n1	?	3.4	?	.
COC(=O)c1ccc2c(=O)n(Cc3ccc4c(c3)OCO4)c(SCC(=O)N3CCCC3)nc2c1	.	.	.	.
COc1cc(N2C(=O)NC3CC2(C)Oc2ccccc23)cc(OC)c1OC (centres undefined)	.	.	.	.
Cc1c(C(=O)Nc2ccccc2)sc2nc(-c3ccccc3)cn12	74	.	.	.
Cc1cccc(-c2noc(CN(C(=O)c3c(-c4ccccc4Cl)noc3C)C(C)C)n2)c1	59	.	.	.
COc1ccc(CNC(=O)c2cc(C3CC3)on2)cc1	.	.	.	.
O=C(Nc1ccc2c(c1)OCCO2)C1CCCN(S(=O)(=O)c2cnc[nH]2)C1 (centres undefined)	.	.	.	.
Cc1ccc2nc(NC3=NCN(Cc4ccco4)CN3)nc(C)c2c1	?	3.5	?	.
CN1CCc2c(sc3c2C(=O)NC(c2ccc(-c4cccc(Cl)c4)o2)N3)C1 (centres undefined)	.	9.9	?	.
